Assay outcomes from PubChem.
AmpC inh det = AmpC beta-lactamase inhibition, detergent assay | Potency, µM (doses to about 28.7 µM), for inactives: at the top dose activity change, negative = inhibition | actives 0.09% (n = 71,000) | purified AmpC, nitrocefin hydrolysis with detergent | P00811; active means well fitted curve in the direction sought with a large enough effect; inconclusive means small, poorly fitted or top-dose-only effect; further: on the % scale 0 is the no-effect control and ±100 the full control effect
Target sequence (P00811 whole entry, looked up): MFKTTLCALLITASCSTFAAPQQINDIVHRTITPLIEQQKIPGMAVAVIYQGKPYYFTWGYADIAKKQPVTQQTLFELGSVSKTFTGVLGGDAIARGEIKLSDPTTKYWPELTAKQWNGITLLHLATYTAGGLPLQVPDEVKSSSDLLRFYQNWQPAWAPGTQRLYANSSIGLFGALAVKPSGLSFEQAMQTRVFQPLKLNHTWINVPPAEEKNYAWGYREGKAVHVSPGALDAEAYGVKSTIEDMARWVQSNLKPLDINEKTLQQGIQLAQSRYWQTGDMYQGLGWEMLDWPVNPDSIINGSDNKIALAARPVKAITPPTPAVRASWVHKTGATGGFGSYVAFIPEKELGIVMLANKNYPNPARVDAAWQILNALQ
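E. coli AmpC (5.3 nM) in 20 mM phosphate pH 7.0 with 0.01% Triton X-100, preincubated 15 min RT with compound; nitrocefin (2 uL of 800 uM stock) hydrolysis followed by 480 nm absorbance every 20 s over 4 min.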
AmpC inh no det = blocks E. coli AmpC beta-lactamase in absence of detergent | actives 1.8% (n = 71,000) | Potency, µM (titrated, usually from 28.7 µM), without a hit: at the top dose activity change, negative = inhibition | AmpC nitrocefin hydrolysis, absorbance 480 nm, no detergent | P00811 | AID 585; further: % of control where 0% means no effect
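AmpC in 20 mM phosphate buffer pH 7.0 was preincubated 15 min at room temperature with compounds. Nitrocefin (800 uM stock) was then added and hydrolysis followed at 480 nm every 20 s for 4 min.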
SmPrx2 inh = inhibitors of Schistosoma mansoni peroxiredoxin 2 | S. mansoni Prx2 activity coupled to TGR/GSH (TGR is thioredoxin glutathione reductase), NADPH fluorescence loss, qHTS | Potency, µM | actives 0.07% (n = 65,000)
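Coupled assay in which S. mansoni TGR passes NADPH reducing equivalents via glutathione to Prx2, which reduces H2O2. Compounds were preincubated 15 min at room temperature with 25 nM TGR/50 nM Prx2 mix. Kinetic NADPH fluorescence loss (ex 365/em 450 nm) was monitored.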
LT uptake inh = inhibitors of anthrax lethal toxin internalization; Potency, µM (highest dose often 40 µM), for inactives: at the highest dose activity change, negative = inhibition, hits mostly inhibitors; Cells, anthrax lethal toxin internalization, FRET ratio (460/530); actives 0.67% (n = 70,000); further: on the % scale 0 is the no-effect control and ±100 the full control effect; nearly all actives have a fitted effect of over 50% in size
Starred values were filed as active, the others as inactive; ? = inconclusive; . = no result given; ! = not confirmed by another sample; [ ] = another dose, or the depositor's remark. Most compounds without a hit are left out; they make up all but 2.4% or so of the library. Unless noted, the call rests on the fitted dose curve. Potency means the concentration at half of the fitted maximal effect.

SMILES | AmpC inh det | AmpC inh no det | SmPrx2 inh | LT uptake inh
O=c1[nH]c2cc3c(cc2cc1C(c1nnnn1C1CCCC1)N1CCCc2ccccc21)OCCO3 (stereo not given) | -3.2% | -3.1% | >57 | 7.94µM*
N#CCSc1nc2ccccc2c(=O)n1CCC(=O)NCCc1ccccc1 | -2.7% | 15.8µM*[single pt active] | >57 | 0.7%
O=C(Nc1nc(-c2ccc3c(c2)OCO3)cs1)C1COc2ccccc2O1 (stereo not given) | 11.8% | 10µM* | >57 | ?
O=C(c1ccncc1)N1CCC2(CC1)CN(c1ncccn1)C2 | -2.7% | 24.8% | >57 | 5.1%
COc1ccc(NC(=O)NCCCN2CCN(c3cc(C)ccc3C)CC2)cc1 | 12.1% | 3.98µM*[single pt active] | >57 | ?
O=C(NCCN1C(=O)C2C3C=CC(C3)C2C1=O)NCc1ccccc1 (stereo not given) | 12.5% | 3.98µM*[single pt active] | >57 | -5.5%
COc1cc2cc(C(c3nnnn3C3CCCC3)N3CCc4ccccc43)c(=O)[nH]c2cc1OC (stereo not given) | 19.6% | 118.3% | >57 | ?
COc1ccc(Cc2ccc3[nH]c(=O)cc(C)c3c2)cc1S(=O)(=O)O | -2.8%[5.75 µM] | 0.1%[5.75 µM] | >57 | 14.9%[8 µM]
Ic1ccccc1CN[C@@H]1C2CCN(CC2)[C@H]1C(c1ccccc1)c1ccccc1 | 0.1% | 90.8% | >57 | 15.8µM*
O=C=Nc1ccc(Cc2ccc(N=C=O)cc2)cc1 | 8.7% | 15.8µM* | . | -9.3%
O=C(CCN1C(=O)C2C3C=CC(C3)C2C1=O)NCC1CCCO1 (stereo not given) | -1.9% | -5.4% | >57 | -5.3%
O=C1C(Cl)=C(Cl)C(=O)C(Cl)=C1Cl | -24.2% | 12.6µM* | . | ?
O=C(c1cc2ccccc2cc1OCC(O)CN1CCCCC1)N1CCCCC1 (stereo not given) | 11.5% | 3.98µM*[single pt active] | >57 | -12.1%
O=C(c1ccc(CS(=O)(=O)c2ccccc2)o1)N1CCOCC1 | 10.4% | 2.51µM*[single pt active] | >57 | -14.5%
CN[C@@H](CC(C)C)C(=O)N[C@@H]1C(=O)N[C@H](CC(N)=O)C(=O)N[C@@H]2C(=O)N[C@H]3C(=O)N[C@H](C(=O)N[C@H](C(=O)O)c4cc(O)cc(O)c4-c4cc3ccc4O)[C@H](O)c3ccc(c(Cl)c3)Oc3cc2cc(c3O[C@H]2O[C@@H](CO)[C@@H](O)[C@@H](O)[C@@H]2O[C@@H]2C[C@](C)(N)[C@H](O)[C@H](C)O2)Oc2ccc(cc2Cl)[C@@H]1O | -2.5%[12.8 µM] | -0.6%[12.8 µM] | >57 | 0.3%[3.58 µM]
CCN(CC)CCn1c(-c2ccccc2)nc2c(NCCO)nc(C)nc21 | 7.0% | 5.2% | . | -5.0%
O=C(c1ccco1)N1CCCC(c2nc(-c3ccc(S(=O)(=O)NCc4ccccc4)cc3)no2)C1 (stereo not given) | -3.9% | 0.8% | >57 | 12.6µM*
O=C(Nc1ccccc1)N1CCN(Cc2ccc3c(c2)OCO3)CC1 | 12.6% | 3.98µM*[single pt active] | >57 | 6.8%
Cc1ccc(-c2nnc3n2N=C(c2ccccc2)CS3)cc1 | 13.2% | 8.3% | >57 | -18.0%
Cc1cccc(-c2nc3ccccc3c3nncn23)c1 | 2.9% | 15.7% | . | -12.4%
COCCn1c(=O)c(-c2ccc(Cl)cc2)nc2cnc(OC)nc21 | 0.1% | 0.0% | >57 | -4.5%
CC12C=C(/C=C/C=C/c3ccco3)C(C)(C1)C(/C=C/c1ccco1)CC2=O (stereo not given) | . | . | . | -15.8%[8 µM]
COc1ccc(-c2noc(C3CCCN(C(=O)CCc4ccccc4)C3)n2)cc1 (stereo not given) | 0.6% | 77.2% | >57 | -0.1%
COc1ccc(NC(=O)NCCN2CCc3ccccc3C2)cc1 | -6.7% | 6.5% | >57 | -8.3%
CCN(CC)CCOc1ccc(Cc2ccccc2)cc1 | -1.2% | 65.4% | >57 | 25.1µM*
SMILES | AmpC inh det | AmpC inh no det | SmPrx2 inh | LT uptake inh
N[C@@H](Cc1cc(O)c(O)cc1O)C(=O)O | -25.7% | 5.01µM* | >57 | -8.7%
COc1ccccc1C(=O)N(Cc1ccco1)C1CCS(=O)(=O)C1 (stereo not given) | 14.7% | 8.1% | >57 | 3.4%
COC(=O)N1CCC2(CC1)CCN(c1ccncc1)CC2 | -0.4% | 13.3% | >57 | 1.6%
COC(=O)c1cc(-c2ccc(OC)c(OC)c2)n[nH]1 | -2.5% | 3.3% | >57 | -12.6%
Oc1ccccc1-c1cc(-c2ccc3c(c2)OCCO3)n[nH]1 | 12.1% | -5.6% | >57 | 20µM*
O=c1[nH]c2cc3c(cc2cc1C(c1nnnn1Cc1ccccc1)N1CCCc2ccccc21)OCO3 (stereo not given) | 7.6% | 3.16µM* | >57 | -9.6%
CCOC(=O)c1sc(NC(=O)c2noc3c2CCCC3)c(C(=O)OCC)c1C | 12.7% | 3.98µM*[single pt active] | >57 | -13.0%
O=C(CSc1nnnn1-c1ccccc1)Nc1nsc(-c2ccc(Cl)cc2)n1 | 0.0% | 10µM*[single pt active] | >57 | -13.6%
CC(C)CO/N=C1/C[C@@H](O)[C@@H](O)[C@@H]2[C@@H]3C(=O)N(Cc4ccc5c(c4)OCO5)C(=O)[C@H]3CC[C@H]12 | . | . | . | -1.9%[8 µM]
COc1ccc(NC(=O)NCCCN2CCCCC2C)cc1 (stereo not given) | -1.4% | -7.3% | >57 | 0.7%
COc1ccccc1-c1nnc(SCC(=O)NCc2c(C)c(Cl)cc(C(C)C)c2O)o1 | 0.0% | 94.1% | >57 | 10µM*
COc1ccc(O)c(-c2cc(-c3cccc(Br)c3)n[nH]2)c1 | 16.8% | -20.4% | . | ?
O=C(NCCCN1CCN(c2ccccc2F)CC1)C1CCCN(S(=O)(=O)c2cnc[nH]2)C1 (stereo not given) | 11.3% | 3.98µM*[single pt active] | . | -1.5%
O=C1c2ccccc2C(Nc2ccc3c(c2)OCCO3)N1Cc1ccc2c(c1)OCO2 (stereo not given) | 11.2% | 3.98µM*[single pt active] | >57 | ?
CCCCCCC(=O)Cc1cc(OC)c(OC)cc1/C=C(/C(C)=O)C(=O)OC | . | . | . | -4.3%[8 µM]
O=C(NCCN1CCN(C(=O)Nc2ccccc2)CC1)Nc1ccccc1 | 12.1% | 3.98µM*[single pt active] | >57 | -15.0%
O=C(CSc1nnnn1-c1ccccc1)Nc1nsc(-c2ccccc2)n1 | -1.8% | -15.1% | >57 | -23.5%
O=C(CSc1nnc(CNc2ccc(Cl)cc2)o1)Nc1nc2ccccc2s1 | 0.1% | 3.98µM*[single pt active] | >57 | -4.0%
Cc1cc(C)n2nc(SCc3cc(=O)n4c(C)cccc4n3)nc2n1 | -1.2% | 1.2% | >57 | 3.5%
O=c1oc2ccccc2n1Cc1ccccc1Cl | 14.3% | 3.98µM* | >57 | ?
COc1ccc(OCC(O)CN2CCCCC2)cc1 (stereo not given) | 10.9% | 3.98µM*[single pt active] | >57 | -8.7%
CO/N=C1/[C@H]2O[C@@H]2[C@@H](O)[C@H]2[C@H]1CCn1c(=O)n(-c3ccccc3)c(=O)n12 | . | . | . | -7.3%[8 µM]
Cc1ccc(-c2nc(CSCC(=O)N3CCCC3)c(C)o2)cc1 | -0.7% | 66.8% | >57 | 6.9%
O=C(c1ccco1)N1CCC2(CCCN(Cc3ccccc3)C2)CC1 | 0.7% | 0.7% | >57 | 16.7%
Nc1nc(SC/C=C\c2ccccc2)c2[nH]cnc2n1 | -6.0%[5.75 µM] | -4.3%[5.75 µM] | >57 | -0.5%[8 µM]
SMILES | AmpC inh det | AmpC inh no det | SmPrx2 inh | LT uptake inh
CCOC(=O)C1C(=O)Oc2ccc3ccccc3c2C1C1CCOC1=O (stereo not given) | 14.0% | 3.98µM*[single pt active] | >57 | -10.5%
O=C(O)[C@@H](O)[C@@H](O)[C@H](O)C(=O)CO | -3.8%[5.75 µM] | 2.4%[5.75 µM] | >57 | -2.6%[8 µM]
O=C(COc1ccc(Cl)cc1)NCc1nnc(SCC(=O)Nc2ccccc2)o1 | -4.1% | 29.9% | >57 | -3.3%
CC[N+](CC)(CC)CCOc1cccc(OCC[N+](CC)(CC)CC)c1OCC[N+](CC)(CC)CC | -5.1%[12.8 µM] | 12.6µM*! | ? | -4.0%[3.58 µM]
COc1ccc(C(c2c(O)ccc3ccccc23)N2CCOCC2)c(OC)c1 (stereo not given) | 11.7% | 77.1% | >57 | 6.31µM*
O=C(NCCN1C(=O)C2C3C=CC(C3)C2C1=O)Nc1ccccc1 (stereo not given) | 14.0% | 3.98µM*[single pt active] | >57 | -2.5%
